From PubChem BioAssay (NCI) come the findings set out here.

Common to all, as to assay: NCI-60 one-dose screen, 48 h (100 = growth as untreated, 0 = no growth, -100 = all killed)
Assay [1] deals with NCI-H23 lung.
For assay [2], the system named is NCI-H226 lung.
For assay [3], the system named is NCI-H322M lung.
Assay [4] concerns HOP-62 NSCLC.
Assay [5] concerns NCI-H460 lung.
Assay [6] relates to HOP-92 NSCLC.
Assay [7] concerns NCI-H522 lung.
Assay [8] has as its system A549/ATCC NSCLC.
Assay [9] deals with 786-0 renal.
Assay [10] concerns COLO 205 colon.

Values joined by “and” are separate entries in the source; they are usually repeats but may differ in a detail not shown here. Equal values may be shown once. About 83,000 compounds went through this panel and 20% of them were active in at least one assay; those are over-represented in the sample as a whole.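 In brief: 96-well plates, 48 h treatment, single concentration, percent growth endpoint.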 Active and inactive are the calls of the source. Rule for the calls: active = growth percent below 10; inactive = the rest.

For the compound `CN(Cc1cnc2nc(N)nc(N)c2n1)c1ccc(C(=O)N[C@@H](CCC(=O)O)C(=O)O)cc1`, the growth in assay [1] (2.5 µM) was 20.9% (inactive); in [1] (10 µM) it was 31.7% (inactive); in assay [2] (2.5 µM) it was 39.6% (inactive); in assay [2] (10 µM), 35.1% (inactive); in assay [3] (2.5 µM) it was 53.6% (inactive); in [3] (10 µM) it was 52.6% (inactive). Besides, the growth in assay [4] (2.5 µM) was 30.6% (inactive); in assay [4] (10 µM), 32.1% (inactive); in [5] (2.5 µM) it was 23.5% (inactive); in [5] (10 µM), 20.7% (inactive); in assay [6] (2.5 µM) it was 32.6% (inactive); in [6] (10 µM), 25.1% (inactive). The growth in [7] (2.5 µM) was 47% (inactive); in assay [7] (10 µM), 35.3% (inactive); in [8] (2.5 µM), 31% (inactive); in assay [8] (10 µM), 22.8% (inactive); in assay [9] (2.5 µM) it was 11.7% (inactive); in [9] (10 µM) it was 12.3% (inactive). The growth in [10] (2.5 µM) was 50.5% (inactive); in assay [10] (10 µM), 44.1% (inactive).
On to `CC[C@@]1(O)C(=O)OCc2c1cc1n(c2=O)Cc2cc3c(CN(C)C)c(O)ccc3nc2-1`, for which the growth in [1] (10 µM) was -15.6% (active) and 1.45% (active); in [2] (10 µM), -48.3% (active) and -34.1% (active); in assay [3] (10 µM), 3.52% (active) and -20.1% (active); in [4] (10 µM) it was -7.57% (active) and -9.48% (active); in [5] (10 µM) it was 2.05% (active) and -6.71% (active); in [7] (10 µM) it was -57% (active). The growth is -30.7% (active) and 4.5% (active) in assay [8] (10 µM); 5.59% (active) and -13.2% (active) in assay [9] (10 µM); 9.58% (active) in assay [10] (10 µM).
For the compound `CC/C(=C(\c1ccccc1)c1ccc(OCCN(C)C)cc1)c1ccccc1`, the growth in assay [1] (10 µM) is 60.3% (inactive); in assay [1] (12.5 µM), -47.7% (active); in assay [2] (10 µM), 92.5% (inactive); in assay [2] (12.5 µM), 51.3% (inactive); in assay [3] (10 µM) it was 76% (inactive); in assay [3] (12.5 µM), 11.7% (inactive). Also, the growth is 43.1% (inactive) in [4] (10 µM); -91.2% (active) in assay [4] (12.5 µM); 2.39% (active) in [5] (10 µM); -66.8% (active) in assay [5] (12.5 µM); 9.65% (active) in [6] (12.5 µM); 46.6% (inactive) in [7] (10 µM). Besides, the growth is -46.4% (active) in assay [7] (12.5 µM); 49.8% (inactive) in [8] (10 µM); -44.9% (active) in assay [8] (12.5 µM); -41% (active) in assay [9] (10 µM); -95.2% (active) in assay [9] (12.5 µM); -89% (active) in [10] (10 µM). The growth in [10] (12.5 µM) is -71.9% (active).
As for `COc1ccc2sc3cccc(NCCN(C)C)c3c(=O)c2c1`, the growth was 60.9% (inactive) and 19.2% (inactive) in assay [1] (10 µM); 59.2% (inactive) and 13.7% (inactive) in [2] (10 µM); 41.2% (inactive) and 12.5% (inactive) in assay [3] (10 µM); 48.4% (inactive) and -70.3% (active) in assay [4] (10 µM); 21.5% (inactive) and -76.7% (active) in assay [5] (10 µM); 24.9% (inactive) and -9.03% (active) in [6] (10 µM). Further, the growth in assay [7] (10 µM) was -20.9% (active); in assay [8] (10 µM) it was 25% (inactive) and -23.4% (active); in [9] (10 µM), 60% (inactive) and 1.78% (active); in [10] (10 µM), -17.3% (active) and -81.8% (active).
